Test results taken from PubChem BioAssay (EPA / NIEHS).
Where “and” joins values, the source holds several entries; their conditions need not be identical. Equal values may be shown once. Results filed as inconclusive are left out. More than one record can exist for a structure, and the calls need not agree. Calls of active or inactive are those of the source. The calls were made as follows, unless noted: active = hit-call score of the fitted dose curve at least 0.9, where 1 is the maximum; inconclusive = response in the unintended direction; inactive = score below 0.9.

Tests used:
[1] = Tanguay_ZF_120hpf_SWIM_legacy: (Legacy) Oregon State University Tanguay Lab 120 Hour Post-fertilization zebrafish Assay for Swim Bladder Malformation (AID 2283654);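 also: swim bladder malformation in each larva scored yes or no under brightfield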
Outline: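 Static waterborne exposure of single dechorionated Tropical 5D zebrafish embryos, 6–120 hpf, 28C, 0.64% DMSO final. Read-out: swim bladder malformation, present/absent, relative to DMSO negative control; trimethyltin chloride 5uM served as positive control.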

[2] = Tanguay_ZF_120hpf_TRUN_legacy: (Legacy) Oregon State University Tanguay Lab 120 Hour Post-fertilization zebrafish Assay for Truncated Body (AID 2283655)
Outline: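 Truncated body is recorded as a binary endpoint at 120 hpf by brightfield imaging of wild-type 5D larvae. Exposure runs statically from 6 hpf at 28C with 0.64% DMSO; embryos dying earlier are not scored.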

[3] = Tanguay_ZF_120hpf_NC_legacy: (Legacy) Oregon State University Tanguay Lab 120 Hour Post-fertilization zebrafish Assay for Notochord and Tail Malformation (AID 2283656)
Outline: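 Binary notochord-distortion calls, made by brightfield inspection, form the read-out; activity is fitted in the positive direction against DMSO. Exposure ran statically from 6 to 120 hpf at 28C with 0.64% DMSO.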

[4] = Tanguay_ZF_120hpf_TR_legacy: (Legacy) Oregon State University Tanguay Lab 120 Hour Post-fertilization zebrafish Assay for Touch Response (AID 2283667)
Outline: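 Readout is presence or absence of touch response in 120 hpf zebrafish larvae, assessed by brightfield observation after continuous static exposure at 28C. Final vehicle was 0.64% (vol/vol) DMSO.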

[5] = Tanguay_ZF_120hpf_ActivityScore_legacy: (Legacy) Oregon State University Tanguay Lab 120 Hour Post-fertilization zebrafish Assay Score for Activity (AID 2283742);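 as to AC50: dechorionated Tropical 5D wild-type zebrafish embryos held singly per well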
Outline: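 In this whole-embryo screen, dechorionated zebrafish were exposed from 6 hpf until 120 hpf at 28C under a 0.64% DMSO vehicle. Developmental malformations and death were recorded by brightfield microscopy as binary endpoints.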

[6] = CCTE_Padilla_ZF_144hpf_TERATOSCORE: (Legacy) CCTE's 144 Hour Post-fertilization zebrafish Assay Teratoscore, Padilla Lab (AID 2283679; active = hit-call score of the fitted dose curve at least 0.9, where 1 is the maximum; inactive = score below 0.9;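 as to AC50: zebrafish embryos with chorions exposed by immersion from 6-8 hpf to 5 dpf with daily renewal; teratogenicity score from eye scoring of death hatching and malformations at 144 hpf; higher score means more developmental defects relative to DMSO baseline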)
Outline: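 Larvae scored by eye at 144 hpf for death, hatching and malformations after a day in clean Hanks'. Before that, daily-renewed exposure at 80 uM (0.4% DMSO, 26C) from roughly 6-8 hpf through 5 dpf, 4 embryos per chemical.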

[7] = STM_H9_OrnCyssISnorm_ratio: Stemina devTOX quickPredict H9 human embryonic stem cell (hESC)-based Assay for Ornithine (ORN):Cystine (CYSS) Ratio (AID 2283714)
Outline: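 H9 hESC, 72h, q24h re-dose; last-day media → acetonitrile deproteinization → UPLC-HRMS. ORN:CYSS ratio from isotope-normalized EIC areas, vs 0.1% DMSO; MTX references on each plate.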

[8] = tested on: Thyroperoxidase (TPO), gene 54314; assay: CCTE_Simmons_AUR_rTPO: CCTE's Amplex UltraRed Assay for Thyroperoxidase (TPO) Inhibition, Simmons Lab (AID 2283662);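 also: potency for loss of signal meaning inhibition of peroxidase activity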
Outline: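 Rat thyroid microsomes (5 ug protein) with 25 uM Amplex UltraRed and 300 uM H2O2 in 200 mM phosphate buffer, 30 min at 37C in dark; fluorescence 544/590 nm. Eight concentrations, 5 nM–87.5 uM final, 0.5% DMSO, triplicate biological replicates.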

[9] = CCTE_Simmons_CellTiterGLO_HEK293T: Viability Assessment in CCTE's Assays for Thyroperoxidase (TPO) Inhibition, Simmons Lab (AID 2283665);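 also: cells exposed to compound for 24 h before readout; actives reduce ATP signal below DMSO vehicle meaning cytotoxicity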
Outline: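 ATP depletion measured in HEK293T cells after 24 h dosing (8 concentrations, 5 nM–87.5 uM final; DMSO 0.5%) using CellTiter-Glo luminescence; curves fit for loss of signal against DMSO baseline.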

[10] = read-out: solute carrier (SLC22A6), SLC22A6 (gene 9356); assay: LTEA_HepaRG_SLC22A6: Life Technologies and Expression Analysis (LTEA) Assay for solute carrier (SLC22A6) using HepaRG (AID 2283653; active = hit-call score of the fitted dose curve at least 0.9, where 1 is the maximum; inactive = score below 0.9); conditions: mRNA level, 48 h; actives raise or lower the signal
Outline: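 Read-out is SLC22A6 transcript level by qRT-PCR, normalised to three housekeeping genes and fitted for gain or loss relative to 0.5% DMSO vehicle. Human HepaRG cells received chemicals at up to 100 uM for 48 h.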

[11] = read-out: solute carrier (SLC10A1), SLC10A1 (gene 6554); assay: LTEA_HepaRG_SLC10A1: Life Technologies and Expression Analysis (LTEA) Assay for solute carrier (SLC10A1) using HepaRG (AID 2283657; active = hit-call score of the fitted dose curve at least 0.9, where 1 is the maximum; inactive = score below 0.9); conditions: mRNA level, 48 h; actives raise or lower the signal
Outline: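 Cryopreserved HepaRG cells are thawed, plated and cultured 48 h; medium is then switched to serum-free induction medium and chemicals added (8 points, max 100 uM, 0.5% DMSO). After 48 h, RNA is isolated and SLC10A1 quantified by qRT-PCR.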

[12] = read-out: matrix metalloproteinase-1 (MMP1), MMP1 (gene 4312); assay: LTEA_HepaRG_MMP1: Life Technologies and Expression Analysis (LTEA) Assay for matrix metalloproteinase-1 (MMP1) using HepaRG (AID 2283658; active = hit-call score of the fitted dose curve at least 0.9, where 1 is the maximum; inactive = score below 0.9); conditions: mRNA level, 48 h; actives raise or lower the signal
Outline: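 HepaRG, ~100,000 cells/well, 48 h pre-culture; serum-free induction medium; test chemical 8 conc (max 100 uM, half-log), duplicate, 48 h; 0.5% DMSO; qRT-PCR MMP1, housekeeping-normalized; gain/loss fit vs DMSO.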

[13] = read-out: Cytochrome P450 (CYP24A1_1), CYP24A1 (gene 1591); assay: LTEA_HepaRG_CYP24A1_1: Life Technologies and Expression Analysis (LTEA) Assay for Cytochrome P450 (CYP24A1_1) using HepaRG (AID 2283671; active = hit-call score of the fitted dose curve at least 0.9, where 1 is the maximum; inactive = score below 0.9); conditions: mRNA level, 48 h; actives raise or lower the signal
Outline: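 Cultures of human HepaRG were treated in duplicate for 48 h (0.5% DMSO vehicle, highest dose 100 uM). CYP24A1 mRNA by qRT-PCR, normalized to ACTB, GAPDH, POLR2A.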

[14] = STM_H9_OrnithineISnorm_perc: Stemina devTOX quickPredict H9 human embryonic stem cell (hESC)-based Assay for Ornithine (ORN) Metabolite Biomarker, Normalized (AID 2283712; active = hit-call score of the fitted dose curve at least 0.9, where 1 is the maximum; inactive = score below 0.9;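 also: ornithine released into spent medium during last day measured by mass spectrometry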)
Outline: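 Metabolite endpoint from spent media of pluripotent H9 cells treated 72 h with daily re-feeding; ornithine measured by UPLC-HRMS against its 13C spike-in and referenced to the median 0.1% DMSO vehicle response.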

[15] = STM_H9_CystineISnorm_perc: Stemina devTOX quickPredict H9 human embryonic stem cell (hESC)-based Assay for Cystine (CYSS) Metabolite Biomarker, Normalized (AID 2283713; active = hit-call score of the fitted dose curve at least 0.9, where 1 is the maximum; inactive = score below 0.9)
Outline: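 Normalized cystine level in conditioned medium from the final 24h of a 72h treatment of pluripotent H9 cells (daily media and compound renewal). Quantified by UPLC-HRMS with C13-labeled internal standard; scaled to median of 0.1% DMSO vehicle wells.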

[16] = ArunA_CellTiter_hNC: Viability Assessment in the ArunA Biomedical's Oris Neural Crest (hNC) Cell Migration Assay (AID 2283752)
Outline: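 Cytotoxicity endpoint run alongside the migration assay: neural crest cells on Matrigel, 60,000 per well, preincubated 16 h at 37C, treated 72 h; CellTiter Aqueous One signal loss relative to DMSO.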

[17] = ArunA_CellTiter_hNP: Viability Assessment in the ArunA Biomedical's Oris Neural Crest (hNC) Cell Migration Assay (AID 2283753)
Outline: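 Viability read with CellTiter 96 Aqueous One after 72 h chemical exposure of human hNP1 neuroprogenitors, which were plated on Matrigel in LIF/bFGF medium 16 h beforehand. Endpoint fitted in positive direction relative to DMSO.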

[18] = ArunA_Migration_hNP: ArunA Biomedical's Oris Neuroprogenitor (hNP) Cell Migration Assay (AID 2283754)
Outline: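 Readout is calcein-AM fluorescence (ex494/em517) of cells migrating into the detection zone, relative to DMSO. hNP1 cells (H9-derived) grown on Matrigel behind stoppers 16 h, then stoppers pulled and chemical applied 72 h; cytochalasin D as control.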

[19] = ArunA_Migration_hNC: ArunA Biomedical's Oris Neural Crest (hNC) Cell Migration Assay (AID 2283755)
Outline: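 Calcein-AM fluorescence (ex494 nm/em 517 nm) in the stopper-defined detection zone quantifies migration of hNC cells after 72 h chemical exposure; 60,000 cells/well plated on Matrigel with LIF and bFGF, 16 h pre-incubation. DMSO baseline.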

[20] = CEETOX_H295R_MTT_cell_viability: Viability Assessment in the CeeTox HT-H295R MTT Assay (AID 2283718; active = hit-call score of the fitted dose curve at least 0.9, where 1 is the maximum; inactive = score below 0.9)
Outline: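 H295R cells prestimulated 48 h with 10 uM forskolin, then exposed 48 h to test chemical (0.1% DMSO final). Viability by MTT (0.5 mg/ml, 4 h, 37 C), absorbance 570/650 nm; percent change versus DMSO, bidirectional fit.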

Measured: AC50

CCC(C)c1ccccc1O (stereo not drawn)
inactive: [1] | [2] | [3] | [4] | [5]

CCCCCCCCCCCCCCC
inactive: [1] | [2] | [3] | [5]

CCCCc1oc2ccccc2c1C(=O)c1cc(I)c(OCCN(CC)CC)c(I)c1
inactive: [2] | [3] | [4] | [5]
active: [6] 7.89 µM | [7] 5 µM

CCCCCCCCCCCC
active: [8] 43.8 µM | [9] 31.8 µM

O=C(c1ccccc1)c1ccccc1
inactive: [1] | [2] | [3] | [4] | [7] | [5]
active: [6] 15.1 µM

Cc1cc(Cc2cc(C)cc(C(C)(C)C)c2O)c(O)c(C(C)(C)C)c1
active: [8] 1.04 µM | [9] 6.57 µM

CCCCC=O
inactive: [10] | [1] | [2] | [3] | [11] | [12] | [4] | [13] | [5]
active: [6] 105 µM

CN(Cc1cnc2nc(N)nc(N)c2n1)c1ccc(C(=O)N[C@@H](CCC(=O)O)C(=O)O)cc1
active: [8] 9.76 µM | [9] 0.0489 µM | [14] 77.3 nM | [15] 87.3 nM | [7] 0.0863 µM
inactive: [1] | [2] | [3] | [4] | [5]

O=C1OC2(c3ccccc31)c1cc(I)c(O)c(I)c1Oc1c2cc(I)c(O)c1I
active: [8] 16 µM | [9] 5.7 µM

CC(=O)Nc1ccc(O)cc1
inactive: [1] | [2] | [4] | [5]

O=C1NS(=O)(=O)c2ccccc21
active: [14] 113 nM
inactive: [1] | [2] | [3] | [4] | [15] | [7] | [5]

CCCCCCCCCCCCOC(=O)c1cc(O)c(O)c(O)c1
active: [8] 1.05 µM | [9] 5.48 µM

CCCCC(CC)C(=O)O (stereo not drawn)
active: [14] 134 nM
inactive: [3] | [4] | [15] | [7] | [5]

CCCCCCc1ccc(N)cc1
active: [8] 0.0476 µM | [9] 11.3 µM

OCC(CO)(CBr)CBr
not listed: [6] | [8] | [9] | [10] | [11] | [12] | [13] | [20]
inactive: all other assays above

CN(C)CCOC(c1ccccc1)c1ccccc1
active: [2] 24.8 µM | [4] 32.7 µM | [7] 1.55 µM | [5] 202 µM
inactive: [1] | [3]

N=C(N)c1ccc(OCCCCCOc2ccc(C(=N)N)cc2)cc1
active: [6] 41.4 µM
inactive: [1] | [2] | [3] | [4] | [5]

Cc1[nH]nc2c1N=C(c1ccccc1Cl)c1cc([N+](=O)[O-])ccc1N2
inactive: [1] | [2] | [3] | [4] | [5]
active: [8] 2.9 µM | [9] 15.2 µM | [6] 1.32 µM | [14] 2080 nM | [15] 1620 nM | [7] 1.85 µM

CS(=O)(=O)c1ccc([C@@H](CC2CCCC2)C(=O)Nc2cnccn2)cc1Cl
active: [6] 58.6 µM
inactive: [2] | [3] | [4] | [5]

Cc1cc(C(C)(C)C)c(O)c(C(C)(C)C)c1
active: [8] 2.84 µM | [9] 24.5 µM

O=C(CCCN1CCC(O)(c2ccc(Cl)cc2)CC1)c1ccc(F)cc1
active: [6] 0.664 µM | [5] 4.09 µM | [17] 12.4 µM | [18] 50 µM and 61.7 nM | [19] 5.34 µM
inactive: [1] | [2] | [3] | [4] | [14] | [15] | [7] | [20] | [16] | [19]

CCCCCCCCCCCCOS(=O)(=O)O
active: [5] 11 µM
inactive: [1] | [2] | [4] | [6]

CC(C)c1c(C(=O)Nc2ccccc2)c(-c2ccccc2)c(-c2ccc(F)cc2)n1CC[C@@H](O)C[C@@H](O)CC(=O)O
active: [6] 2.65 µM and 3.07 µM
